By viability is commonly meant a read-out of living cells in per cent, often relative to untreated cells.

The assay can be described thus: Her2 expression decrease, cell viability multiplex – SKBR3 breast tumor cells, AlphaScreen, ATP viability, primary screen (AID 461).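 Note: percent of carrier control wells set as 100% viability.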 The settings on record: SKBR3 Her2 protein level, 18-24 h, measured here: SKBR3 viability, ATP luminescence, at 10 µM. (Bead proximity is the source of the signal in Alpha formats.)
As to `CCOC(=O)c1cccc(NC(=O)CSc2nc3ccccc3c(=O)n2CC)c1`, the viability is 87%. Regarding `Cc1cc(C)n(-c2nc3nonc3nc2-n2nc(C)cc2C)n1`, the viability is 91.5%.

On to `COc1ccc(C)cc1S(=O)(=O)N(CC(=O)O)c1ccccc1`, for which the viability stood at 118%. Next, `COc1cc(OC)cc(C(=O)N2CCN(C(=O)c3ccc(OC)c(OC)c3)CC2)c1`: 100%; `Cc1cccc(-c2nc(CN3CCCC(C(=O)NC4CCCC4)C3)c(C)o2)c1` (stereo not given): 86%; `CCOc1ccccc1OCC(=O)Nc1nnc(COC)s1`: 89%. Consider `CC(=O)OCC1OC(c2ccccc2)C(OC(C)=O)C(OC(C)=O)C1OC(C)=O` (stereo not given), for which the viability came out at 90%.

On to `COc1ccc(-c2nnc(SCC(=O)Nc3ccc(Cl)cc3)n2C)cc1`, for which the viability is 82.5%.

With `Cc1sc2c(c1C)CN(C1CC(C)(C)NC(C)(C)C1)CN2C(=O)c1ccco1`, the viability was found to be 86.5%. Turning to `C=C(c1cccc2ccccc12)P(=O)(O)O`, the viability turned out to be 116%.

As for `CS(=O)(=O)C1=C(O)C(=O)N(c2ccccc2)C1c1ccccc1` (stereo not given), the viability is 109%. With `CCCN1CCN(CCCNC(=O)C2CCCN(c3nc4ccc(OCC)cc4s3)C2)CC1` (stereo not given), the viability was 85.5%.

For the compound `CC(=O)Nc1ccc(Cl)cc1C(=O)O`, the viability is 96.5%. Next, `Cc1nc2ccccc2c2c1C(=O)N(CCC1=CCCCC1)C2=O`: 83.5%; `COc1ccc(-c2noc(-c3ccccc3C(=O)NCc3ccco3)n2)cc1`: 93%; `COc1cccc(OC)c1C(=O)Nc1ccc(CN2CCCCC2)cc1`: 98.5%.

`CCOC(=O)C1=C(C)N=C2SCCC(=O)N2C1c1cc(Br)ccc1OC` (stereo not given): the viability was 94.5%. Next, `Cc1ccc2cc3cc(C(=O)N4CC(C)CC(C)C4)oc3nc2c1` (stereo not given): 108%; `COC(=O)C1=C(C)OC(N)=C(C#N)C1c1c(C)nn(-c2ccccc2)c1Cl` (stereo not given): 89%; `COCC(=O)N(Cc1cc2cc(OC)ccc2[nH]c1=O)c1ccccc1`: 104%.

`O=C(COc1ccccc1)N1CCN(C(=O)c2cccc(F)c2)CC1`: the viability came out at 112%. For `O=C(CCCCC(=O)NCc1cccs1)NCc1cccs1`, the viability is 95.5%.

In the case of `Cc1ccc(Cn2c(C(=O)NCCCN3CCOCC3)cc3sccc32)cc1`, the viability was found to be 84.5%.

Regarding `CCC(=O)N1CCNC(=O)C1CC(=O)Nc1ccc(C)c(Cl)c1` (stereo not given), the viability worked out at 97%.

Consider `O=C1CSC(c2cn(-c3ccccc3)nc2-c2ccccc2)N1Cc1ccco1` (stereo not given), for which the viability came out at 97%. For the compound `COc1ccc(-c2cc(C(=O)Nc3ccc(C)cc3)no2)cc1`, the viability is 121%. As to `CCn1nnc(NC(=O)c2cc3ccccc3o2)n1`, the viability was 103%.

Regarding `O=C(NCC(=O)N(c1cnc2ccccc2c1)C(C(=O)NC1CCCC1)c1ccncc1)c1ccco1` (stereo not given), the viability is 86%. Next, `CCOC(=O)Nc1ccc(OC)cc1S(=O)(=O)N1CCCCC1`: 88.5%; `CCN(CC)CCN1C(=O)C(=O)/C(=C(/O)c2c(C)[nH]c(C(=O)OC)c2C)C1c1ccccc1OC` (stereo not given): 104%; `Cc1cc(Nc2ccccc2)n(CCC#N)n1`: 83.5%.

Regarding `Cc1cc(C)n(-c2nc3c(c(=O)n(Cc4ccc(Cl)c(Cl)c4)c(=O)n3C)n2C)n1`, the viability amounted to 103%. Regarding `CCN(Cc1cc2cc(OC)ccc2[nH]c1=O)C(=O)Cc1ccc(OC)cc1`, the viability is 91%. Next, `COc1cccc(CNC(=O)C2CCN(C(=O)N(C)C)CC2)c1`: 97.5%; `CCSc1cc(C2C(C(=O)OC)=C(C)NC3=C2C(=O)CCC3)c(C)o1` (stereo not given): 79%.

For `Cc1ccc2nc(NC(=O)C3CCCN(S(=O)(=O)c4cnc[nH]4)C3)sc2c1` (stereo not given), the viability amounted to 96.5%.

On to `C=CCn1c(SCc2ccc(C#N)cc2)nnc1-c1cccc(Cl)c1`, for which the viability is 95.5%. On to `C=CCn1c(SCC(=O)Nc2ccccc2OC)nnc1-c1ccco1`, for which the viability was 95%. As to `COCCNC(=O)C(c1ccc(O)cc1)N(Cc1ccco1)C(=O)CCC(=O)Nc1nccs1` (stereo not given), the viability was 81.5%.

`Cc1cc(C)c(OCC(=O)Nc2ccc3c(c2)OCO3)cc1C`: the viability worked out at 106%.
